Screening results from PubChem BioAssay.
FMDV antiviral – foot and mouth disease virus antiviral activity. FMDV antiviral cell-based qHTS. Potency, µM (series often up to 57.9 µM), hits mostly inhibitors. 410,000 compounds, 1.2% hits; calls by dose curve; tested in HEK293T cells; further: read-out not given here; nearly all actives have a fitted effect of over 45% in size
HCMV inh – inhibitors of human cytomegalovirus; activity change, negative = inhibition, % at 57.5 µM; 410,000 compounds, 4.5% hits; HFF cells, HCMV-luciferase reporter, 72 h; active compounds read low; in the data active means activity change below about -60%; inconclusive means no clear call, values can overlap the other calls; inactive means above about -39%
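Screen run at 2 compound doses on HFFs infected with reporter HCMV, MOI 1 PFU/cell. Luciferase activity from cell lysates at 72 h post infection gave inhibition relative to buffer-only and Salinomycin wells.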
Giardia FBPA inh – blocks Giardia fructose-bisphosphate aldolase activity | A8B2U2 | purified Giardia FBPA | AID 2451 | 290,000 compounds, 0.71% hits | Potency, µM (doses to about 59.6 µM), actives largely listed as inhibitors; further: nearly all actives have a fitted effect of over 55% in size
Target sequence (A8B2U2 whole entry, looked up): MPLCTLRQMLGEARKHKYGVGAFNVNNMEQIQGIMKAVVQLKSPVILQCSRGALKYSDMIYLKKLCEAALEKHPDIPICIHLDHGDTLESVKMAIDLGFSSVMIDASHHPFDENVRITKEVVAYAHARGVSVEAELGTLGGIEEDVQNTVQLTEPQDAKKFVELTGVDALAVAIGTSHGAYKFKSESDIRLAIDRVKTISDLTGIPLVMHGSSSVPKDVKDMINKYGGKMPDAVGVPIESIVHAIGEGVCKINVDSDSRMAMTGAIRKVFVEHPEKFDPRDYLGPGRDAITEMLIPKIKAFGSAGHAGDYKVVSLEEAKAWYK
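40 nM FBPA preincubated 10 min at RT with compound (up to 57.5 uM final), then substrate plus GAPDH/TPI/NAD/arsenate coupling and diaphorase/resazurin added. Fluorescence read after 20 min at RT, 525/598 nm.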
HCV inh – blocks hepatitis C virus. Huh7.5.1 HCVcc-Cre infection, luciferase reporter, 44 h. Potency, µM (top dose mostly 41.8 µM), actives largely listed as inhibitors. 340,000 compounds, 3.4% hits
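Reporter virus HCVcc-Cre (~0.5 moi) infects cells exposed to compound; seeding density 1,000 cells/well with 4 h settling beforehand. Luminescence, 15 sec read, taken 44 h post-infection following a 15 min RT substrate incubation.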
VACV Venus inh – inhibitors of vaccinia virus (Venus reporter). Potency, µM (doses to about 36.5 µM), usual class: inhibitors. Vaccinia virus Venus reporter expression, fluorescence. 330,000 compounds, 0.46% hits; calls by dose curve; tested in A549 cells; further: nearly all actives have a fitted effect of over 30% in size
VACV mCherry inh – vaccinia inhibition (mCherry reporter). Vaccinia virus mCherry reporter infection, fluorescence. 310,000 compounds, 0.63% hits. Potency, µM (highest dose often 36.5 µM), hits mostly inhibitors; calls by dose curve; tested in A549 cells; further: nearly all actives have a fitted effect of over 35% in size
A number is an active result; n = inactive; u = inconclusive; x = not tested or not shown. A selection: hits, their analogues and other compounds. The true share with any hit is near 7.5%. Unless noted, the call rests on the fitted dose curve; in most records, active means well fitted curve in the direction sought with a large enough effect; inconclusive means small, poorly fitted or top-dose-only effect, or another doubt; inactive means no such curve, though single readings can be large; an effect the other way counts as inactive or inconclusive.

SMILES | FMDV antiviral | HCMV inh | Giardia FBPA inh | HCV inh | VACV Venus inh | VACV mCherry inh
Cc1c(C(=O)C(=O)N2CC=C(c3ccccc3)CC2)c2ccccc2n1C | n | n | n | u | n | u
CCOc1ccc(NC(=O)Cc2ccc(NC(=O)N3CCCCc4ccccc43)cc2)cc1 | n | n | x | x | u | n
CCCCNC(=O)C1c2ccccc2Oc2ccccc21 | n | u | n | n | x | x
Cc1ccc(Cl)cc1N1CCN(C(=O)c2cnn(-c3ccc(Cl)cc3)c2C2CCNCC2)CC1 | n | -101.3 | x | x | n | n
O=C(CSc1n[nH]c(-c2ccccc2)n1)NCCCc1ccccc1 | n | n | x | x | n | n
CC[C@@H](C)[C@@H](CO[C@@H](Cc1ccccc1)C(=O)N[C@@H](CCS(C)(=O)=O)C(=O)OC(C)C)NC[C@@H](N)CS | n | x | n | x | n | n
CN(C)c1ccc(C(=O)N[C@H]2CC[C@@]34CCCN3C(=O)CCC[C@H]4[C@H]2Cc2ccccc2)cc1 | x | n | x | x | x | x
COCCN1CCc2nc(SCC(=O)Nc3ccc(C)c(Cl)c3)[nH]c(=O)c2C1 | n | n | x | x | n | n
CCC(NC(=O)c1cc(COc2ccc(F)cc2Cl)on1)c1ccncc1 (centres undefined) | n | u | n | 3.98µM | x | x
c1ccc(-c2cnnc3ccccc23)cc1 | n | n | x | 11.2µM | n | n
O=C(COC(=O)C12CC3CC(CC(O)(C3)C1)C2)Nc1cccc(Br)c1 | n | -102 | x | n | n | n
CC1(C)CC(/C=C/c2ccccc2)=Nc2ccccc2N1 | n | -78.3 | n | n | x | x
Cc1c(NS(=O)(=O)c2ccc(C(C)(C)C)cc2)c(=O)n(-c2ccccc2)n1C | n | n | x | x | n | n
C=CCn1c(SCc2nc3scc(-c4ccccc4)c3c(=O)[nH]2)nnc1-c1ccccc1F | 28.2µM | n | n | n | n | n
CCCCNC(=O)C1(C)CCN1Cc1cccc2c(OC)cc(C(=O)OCC)cc12 (centres undefined) | u | n | x | x | n | n
COc1cc(C(=S)N2CCN(c3ccccc3Cl)CC2)cc(O)c1O | n | n | u | n | x | x
CC(=O)c1ccccc1NC(C(=O)NC(C)(C)CC(C)(C)C)C1CC1 (centres undefined) | x | n | x | x | x | x
CCOC(=O)c1c(-c2ccc(OC)cc2)oc2ccc(OCC(N)=O)cc12 | n | n | n | 2.2µM | n | n
CC1(C)CC2C1CC[C@]1(C)CCC3C(C(=O)O)CC(=O)O[C@]32C1 (some centres undefined) | n | x | n | x | n | n
N#C/C(=C\c1c[nH]c2ccccc12)C(=O)Nc1ncc(Cc2ccc(Cl)cc2Cl)s1 | n | n | n | 35.5µM | n | n
OCCN(CCO)c1ccc(C(c2ccccc2Cl)c2ccc(N(CCO)CCO)cc2Cl)c(Cl)c1 | 40µM | x | n | u | u | u
N#C/C(=C/c1ccc(N2CCCCC2)o1)C(=O)Nc1ccc2ccccc2c1 | n | u | n | 10µM | n | n
O=C(CSc1nc2ccccc2c(=O)n1-c1ccccc1)N1CCc2ccccc2C1 | u | -94 | n | 13µM | n | n
COc1ccccc1N(C(=O)c1snc(C(N)=O)c1N)C(C(=O)NC1CCCCC1)c1cccc(OC)c1OC (centres undefined) | n | u | n | u | n | n
COc1ccc(C2N(C(C)=O)CCCN2S(=O)(=O)c2ccc(C)cc2)cc1 (centres undefined) | n | -62 | x | n | n | n
SMILES | FMDV antiviral | HCMV inh | Giardia FBPA inh | HCV inh | VACV Venus inh | VACV mCherry inh
O=c1[nH]cc(F)c(=O)n1C1OC(CO)C(O)C1O (centres undefined) | n | n | x | x | n | n
NS(=O)(=O)c1ccc(CCNC(=O)CNCCc2ccc(C(F)(F)F)cc2)cc1 | u | -61 | n | u | x | x
COc1cccc(-c2cc(C(F)(F)F)nc(N3CCOCC3)n2)c1 | n | n | n | u | x | x
CCOC(=O)C1CCN(C(=O)c2ccc(OCC(=O)Nc3cccc(C(F)(F)F)c3)cc2)CC1 | u | n | x | u | n | n
CCOC(=O)c1cnc2ccc(C)cc2c1N(C)Cc1ccccc1 | n | -60.1 | n | n | n | n
CC1CN(C(=O)COC(=O)c2cncc(Br)c2)CC(C)O1 (centres undefined) | n | n | x | x | n | n
